# Assay results reported in ChEMBL document CHEMBL1961873, “Compounds: GSK PKIS; Assays: Nanosyn kinase panel” (2012).
# Assays:
# [1] = biological target: T1, Serine/threonine-protein kinase D2 (Homo sapiens) (UniProt Q9BZL6); conditions: at 1 µM;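 note: mean value of PRKD2 inhibition, from the GSK PKIS screening panel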
# T1 sequence (whole entry): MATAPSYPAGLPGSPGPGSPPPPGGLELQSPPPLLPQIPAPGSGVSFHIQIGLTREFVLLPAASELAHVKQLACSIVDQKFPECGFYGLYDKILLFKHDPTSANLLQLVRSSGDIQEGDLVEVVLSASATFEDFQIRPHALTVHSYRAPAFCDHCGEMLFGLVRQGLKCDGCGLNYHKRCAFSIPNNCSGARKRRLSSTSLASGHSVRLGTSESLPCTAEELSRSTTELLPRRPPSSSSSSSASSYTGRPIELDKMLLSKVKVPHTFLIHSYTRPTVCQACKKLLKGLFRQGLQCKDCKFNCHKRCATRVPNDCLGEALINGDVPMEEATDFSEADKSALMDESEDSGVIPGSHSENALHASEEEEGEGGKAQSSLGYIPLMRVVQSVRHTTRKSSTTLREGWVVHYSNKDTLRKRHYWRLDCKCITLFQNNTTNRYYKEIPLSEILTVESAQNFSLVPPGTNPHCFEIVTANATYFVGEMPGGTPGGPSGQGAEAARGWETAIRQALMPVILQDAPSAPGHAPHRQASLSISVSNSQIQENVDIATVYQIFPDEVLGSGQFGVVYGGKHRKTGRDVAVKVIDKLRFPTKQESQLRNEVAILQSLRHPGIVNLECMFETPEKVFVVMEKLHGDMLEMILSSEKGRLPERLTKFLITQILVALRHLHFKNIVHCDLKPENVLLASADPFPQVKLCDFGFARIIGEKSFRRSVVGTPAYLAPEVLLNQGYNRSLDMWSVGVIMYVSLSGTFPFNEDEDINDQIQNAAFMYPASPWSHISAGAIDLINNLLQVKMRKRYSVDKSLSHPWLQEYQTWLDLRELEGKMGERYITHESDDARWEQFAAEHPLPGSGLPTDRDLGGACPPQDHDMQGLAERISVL
# [2] = biological target: T2, Serine/threonine-protein kinase D3 (Homo sapiens) (UniProt O94806); conditions: at 0.1 µM
# T2 sequence (whole entry): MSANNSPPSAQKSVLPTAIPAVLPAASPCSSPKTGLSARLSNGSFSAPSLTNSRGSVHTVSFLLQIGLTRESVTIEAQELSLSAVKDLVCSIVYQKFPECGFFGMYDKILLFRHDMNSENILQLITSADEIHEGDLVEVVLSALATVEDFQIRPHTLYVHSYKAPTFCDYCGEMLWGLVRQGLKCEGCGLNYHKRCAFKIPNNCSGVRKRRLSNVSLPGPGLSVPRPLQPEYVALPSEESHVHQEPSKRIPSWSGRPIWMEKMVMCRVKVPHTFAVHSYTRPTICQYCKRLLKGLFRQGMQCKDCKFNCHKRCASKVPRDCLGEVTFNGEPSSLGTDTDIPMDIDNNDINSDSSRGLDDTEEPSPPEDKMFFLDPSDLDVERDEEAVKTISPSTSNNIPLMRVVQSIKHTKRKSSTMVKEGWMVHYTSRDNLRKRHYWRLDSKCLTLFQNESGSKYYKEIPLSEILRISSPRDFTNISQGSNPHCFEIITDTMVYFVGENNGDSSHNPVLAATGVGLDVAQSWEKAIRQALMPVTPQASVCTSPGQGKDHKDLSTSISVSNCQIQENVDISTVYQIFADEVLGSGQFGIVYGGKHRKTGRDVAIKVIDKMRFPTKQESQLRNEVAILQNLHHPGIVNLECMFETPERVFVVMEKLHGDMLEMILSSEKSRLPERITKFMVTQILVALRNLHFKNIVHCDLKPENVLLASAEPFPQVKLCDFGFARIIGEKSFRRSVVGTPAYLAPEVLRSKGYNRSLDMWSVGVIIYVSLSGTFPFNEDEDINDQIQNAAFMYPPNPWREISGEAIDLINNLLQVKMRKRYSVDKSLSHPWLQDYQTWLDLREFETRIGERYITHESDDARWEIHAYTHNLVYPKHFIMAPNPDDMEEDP
# [3] = biological target: T2, Serine/threonine-protein kinase D3 (Homo sapiens); conditions: at 1 µM
# [4] = biological target: T3, cGMP-dependent protein kinase 1 (Homo sapiens) (UniProt Q13976); conditions: at 0.1 µM
# T3 sequence (whole entry): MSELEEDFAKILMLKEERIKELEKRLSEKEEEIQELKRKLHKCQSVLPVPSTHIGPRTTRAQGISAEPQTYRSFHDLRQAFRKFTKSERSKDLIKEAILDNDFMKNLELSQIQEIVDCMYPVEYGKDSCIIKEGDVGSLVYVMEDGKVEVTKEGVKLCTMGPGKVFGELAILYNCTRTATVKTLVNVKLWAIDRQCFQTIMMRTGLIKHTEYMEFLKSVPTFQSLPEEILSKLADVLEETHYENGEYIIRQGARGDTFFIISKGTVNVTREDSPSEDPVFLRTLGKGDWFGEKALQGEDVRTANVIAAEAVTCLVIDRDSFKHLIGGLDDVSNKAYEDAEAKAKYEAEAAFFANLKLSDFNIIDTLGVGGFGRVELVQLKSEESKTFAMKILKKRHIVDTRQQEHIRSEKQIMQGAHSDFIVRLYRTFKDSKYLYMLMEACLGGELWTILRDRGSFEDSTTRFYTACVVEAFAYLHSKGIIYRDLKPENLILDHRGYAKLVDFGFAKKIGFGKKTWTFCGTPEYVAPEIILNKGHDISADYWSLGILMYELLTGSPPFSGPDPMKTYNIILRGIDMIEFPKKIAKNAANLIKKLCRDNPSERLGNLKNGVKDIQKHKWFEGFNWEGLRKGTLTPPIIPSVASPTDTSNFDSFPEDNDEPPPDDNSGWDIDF
# [5] = biological target: T3, cGMP-dependent protein kinase 1 (Homo sapiens); conditions: at 1 µM
# [6] = biological target: T4, cGMP-dependent protein kinase 2 (Homo sapiens) (UniProt Q13237); conditions: at 0.1 µM
# T4 sequence (whole entry): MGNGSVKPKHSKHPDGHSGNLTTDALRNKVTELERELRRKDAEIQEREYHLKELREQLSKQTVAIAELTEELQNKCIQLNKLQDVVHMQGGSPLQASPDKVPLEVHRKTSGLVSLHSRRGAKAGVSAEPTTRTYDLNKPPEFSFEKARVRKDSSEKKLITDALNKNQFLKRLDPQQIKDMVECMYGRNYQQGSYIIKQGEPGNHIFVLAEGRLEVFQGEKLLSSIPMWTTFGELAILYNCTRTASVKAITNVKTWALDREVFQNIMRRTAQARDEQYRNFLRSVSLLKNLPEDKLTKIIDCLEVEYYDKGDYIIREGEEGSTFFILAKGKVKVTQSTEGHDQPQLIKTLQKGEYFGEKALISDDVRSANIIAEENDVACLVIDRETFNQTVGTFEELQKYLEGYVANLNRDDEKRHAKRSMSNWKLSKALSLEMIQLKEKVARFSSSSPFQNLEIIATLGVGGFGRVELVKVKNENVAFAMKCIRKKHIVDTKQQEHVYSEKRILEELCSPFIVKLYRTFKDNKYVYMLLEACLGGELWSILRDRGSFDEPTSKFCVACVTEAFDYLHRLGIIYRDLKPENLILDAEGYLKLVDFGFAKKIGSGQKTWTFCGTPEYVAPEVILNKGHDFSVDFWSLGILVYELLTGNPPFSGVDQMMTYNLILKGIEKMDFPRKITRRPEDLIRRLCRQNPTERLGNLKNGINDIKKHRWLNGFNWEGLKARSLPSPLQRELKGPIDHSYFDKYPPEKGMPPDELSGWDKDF
# [7] = biological target: T4, cGMP-dependent protein kinase 2 (Homo sapiens); conditions: at 1 µM
# [8] = biological target: T5, cAMP-dependent protein kinase catalytic subunit PRKX (Homo sapiens) (UniProt P51817); conditions: at 0.1 µM
# T5 sequence (whole entry): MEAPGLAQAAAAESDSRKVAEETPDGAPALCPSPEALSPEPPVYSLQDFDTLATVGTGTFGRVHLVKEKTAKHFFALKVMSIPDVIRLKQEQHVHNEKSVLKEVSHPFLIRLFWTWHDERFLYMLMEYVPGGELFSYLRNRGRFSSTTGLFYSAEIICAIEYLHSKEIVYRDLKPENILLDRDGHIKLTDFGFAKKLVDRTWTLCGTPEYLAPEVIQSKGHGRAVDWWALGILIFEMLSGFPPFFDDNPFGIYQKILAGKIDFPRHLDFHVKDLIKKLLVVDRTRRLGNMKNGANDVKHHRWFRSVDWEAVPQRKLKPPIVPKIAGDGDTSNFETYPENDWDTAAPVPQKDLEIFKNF
# [9] = biological target: T5, cAMP-dependent protein kinase catalytic subunit PRKX (Homo sapiens); conditions: at 1 µM
# [10] = biological target: Rho-associated protein kinase 1 (Homo sapiens) (UniProt Q13464); conditions: at 0.1 µM
# [11] = biological target: Rho-associated protein kinase 1 (Homo sapiens) (UniProt Q13464); conditions: at 1 µM
# [12] = biological target: Rho-associated protein kinase 2 (Homo sapiens) (UniProt O75116); conditions: at 0.1 µM
# [13] = biological target: Rho-associated protein kinase 2 (Homo sapiens) (UniProt O75116); conditions: at 1 µM
# [14] = biological target: Ribosomal protein S6 kinase alpha-1 (Homo sapiens) (UniProt Q15418); conditions: at 0.1 µM
# [15] = biological target: Ribosomal protein S6 kinase alpha-1 (Homo sapiens) (UniProt Q15418); conditions: at 1 µM
# [16] = biological target: Ribosomal protein S6 kinase alpha-3 (Homo sapiens) (UniProt P51812); conditions: at 0.1 µM
# [17] = biological target: Ribosomal protein S6 kinase alpha-3 (Homo sapiens) (UniProt P51812); conditions: at 1 µM
# [18] = biological target: Ribosomal protein S6 kinase alpha-2 (Homo sapiens) (UniProt Q15349); conditions: at 0.1 µM
# [19] = biological target: Ribosomal protein S6 kinase alpha-2 (Homo sapiens) (UniProt Q15349); conditions: at 1 µM
# [20] = biological target: Ribosomal protein S6 kinase alpha-6 (Homo sapiens) (UniProt Q9UK32); conditions: at 0.1 µM;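 note: reported value is the mean inhibition of RSK4, from the GSK PKIS kinase inhibitor screen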
# Ribosomal protein S6 kinase alpha-6 (Homo sapiens), sequence (Q9UK32 whole entry): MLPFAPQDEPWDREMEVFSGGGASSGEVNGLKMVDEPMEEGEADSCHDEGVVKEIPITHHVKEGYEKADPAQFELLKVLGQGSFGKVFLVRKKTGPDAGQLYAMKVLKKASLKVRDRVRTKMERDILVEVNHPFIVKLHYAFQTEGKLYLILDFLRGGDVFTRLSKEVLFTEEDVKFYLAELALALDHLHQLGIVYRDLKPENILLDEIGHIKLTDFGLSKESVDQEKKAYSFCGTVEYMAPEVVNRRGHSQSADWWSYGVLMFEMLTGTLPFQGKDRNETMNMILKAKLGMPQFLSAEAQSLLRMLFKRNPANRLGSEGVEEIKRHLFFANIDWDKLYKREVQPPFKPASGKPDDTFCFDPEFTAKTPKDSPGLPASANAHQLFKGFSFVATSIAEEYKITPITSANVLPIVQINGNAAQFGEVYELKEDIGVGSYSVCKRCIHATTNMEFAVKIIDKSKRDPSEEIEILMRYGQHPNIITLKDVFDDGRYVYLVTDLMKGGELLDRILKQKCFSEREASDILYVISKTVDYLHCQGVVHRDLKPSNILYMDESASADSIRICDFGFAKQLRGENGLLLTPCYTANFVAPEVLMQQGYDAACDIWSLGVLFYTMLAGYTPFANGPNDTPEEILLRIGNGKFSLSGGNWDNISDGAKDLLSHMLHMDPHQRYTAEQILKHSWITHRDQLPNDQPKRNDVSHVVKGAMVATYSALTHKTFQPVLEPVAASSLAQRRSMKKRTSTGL
# Ribosomal protein S6 kinase alpha-3 (Homo sapiens), sequence (P51812 whole entry): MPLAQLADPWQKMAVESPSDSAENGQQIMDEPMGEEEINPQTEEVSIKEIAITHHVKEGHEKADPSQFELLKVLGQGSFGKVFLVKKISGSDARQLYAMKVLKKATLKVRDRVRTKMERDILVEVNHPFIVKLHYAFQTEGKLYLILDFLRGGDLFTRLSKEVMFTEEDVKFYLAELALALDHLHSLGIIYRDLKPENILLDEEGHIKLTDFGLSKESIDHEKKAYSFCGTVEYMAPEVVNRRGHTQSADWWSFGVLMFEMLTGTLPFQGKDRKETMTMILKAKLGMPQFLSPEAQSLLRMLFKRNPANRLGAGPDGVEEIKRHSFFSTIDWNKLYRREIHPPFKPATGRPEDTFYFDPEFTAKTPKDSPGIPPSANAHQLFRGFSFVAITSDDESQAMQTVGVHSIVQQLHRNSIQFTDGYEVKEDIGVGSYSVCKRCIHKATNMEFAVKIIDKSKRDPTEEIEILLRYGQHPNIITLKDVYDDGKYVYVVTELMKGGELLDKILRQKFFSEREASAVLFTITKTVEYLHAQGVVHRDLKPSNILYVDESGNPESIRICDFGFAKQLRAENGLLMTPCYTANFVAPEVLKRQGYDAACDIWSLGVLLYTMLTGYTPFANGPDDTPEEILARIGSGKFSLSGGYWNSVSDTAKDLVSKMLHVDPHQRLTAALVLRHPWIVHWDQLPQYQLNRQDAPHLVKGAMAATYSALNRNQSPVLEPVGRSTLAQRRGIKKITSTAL
# Rho-associated protein kinase 1 (Homo sapiens), sequence (Q13464 2-1354 limits assumed): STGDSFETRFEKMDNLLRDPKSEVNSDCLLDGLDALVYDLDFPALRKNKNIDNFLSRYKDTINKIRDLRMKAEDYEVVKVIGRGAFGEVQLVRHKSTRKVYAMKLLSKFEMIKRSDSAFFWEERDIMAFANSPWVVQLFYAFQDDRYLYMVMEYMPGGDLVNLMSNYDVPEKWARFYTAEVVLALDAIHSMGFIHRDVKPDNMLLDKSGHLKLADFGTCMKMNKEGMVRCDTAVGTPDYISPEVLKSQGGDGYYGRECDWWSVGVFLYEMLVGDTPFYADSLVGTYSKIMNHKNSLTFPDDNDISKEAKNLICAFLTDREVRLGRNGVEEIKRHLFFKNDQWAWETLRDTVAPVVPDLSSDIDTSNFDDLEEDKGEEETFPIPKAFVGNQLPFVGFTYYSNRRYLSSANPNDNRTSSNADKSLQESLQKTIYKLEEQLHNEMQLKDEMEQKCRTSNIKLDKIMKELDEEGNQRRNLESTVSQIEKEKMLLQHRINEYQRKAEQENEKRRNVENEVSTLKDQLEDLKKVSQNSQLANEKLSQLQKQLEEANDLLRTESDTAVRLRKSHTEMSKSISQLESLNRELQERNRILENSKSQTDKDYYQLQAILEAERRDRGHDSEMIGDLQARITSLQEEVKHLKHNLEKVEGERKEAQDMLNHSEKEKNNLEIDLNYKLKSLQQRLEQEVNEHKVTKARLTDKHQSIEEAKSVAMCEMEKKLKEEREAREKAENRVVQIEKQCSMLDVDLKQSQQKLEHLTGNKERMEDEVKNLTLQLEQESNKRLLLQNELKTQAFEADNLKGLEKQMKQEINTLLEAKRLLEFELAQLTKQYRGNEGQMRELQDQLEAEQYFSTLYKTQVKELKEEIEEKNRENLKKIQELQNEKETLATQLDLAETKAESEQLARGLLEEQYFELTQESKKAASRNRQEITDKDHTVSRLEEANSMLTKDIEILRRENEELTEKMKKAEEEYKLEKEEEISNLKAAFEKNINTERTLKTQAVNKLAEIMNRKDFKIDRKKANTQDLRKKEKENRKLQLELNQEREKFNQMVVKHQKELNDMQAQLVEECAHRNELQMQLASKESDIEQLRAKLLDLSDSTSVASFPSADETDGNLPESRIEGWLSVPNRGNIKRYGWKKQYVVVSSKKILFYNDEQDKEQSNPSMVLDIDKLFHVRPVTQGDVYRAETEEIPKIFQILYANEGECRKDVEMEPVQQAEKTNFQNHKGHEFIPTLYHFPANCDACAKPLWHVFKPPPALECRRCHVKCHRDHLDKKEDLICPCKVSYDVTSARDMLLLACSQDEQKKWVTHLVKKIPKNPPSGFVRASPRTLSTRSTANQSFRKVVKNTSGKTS
# Rho-associated protein kinase 2 (Homo sapiens), sequence (O75116 whole entry, looked up): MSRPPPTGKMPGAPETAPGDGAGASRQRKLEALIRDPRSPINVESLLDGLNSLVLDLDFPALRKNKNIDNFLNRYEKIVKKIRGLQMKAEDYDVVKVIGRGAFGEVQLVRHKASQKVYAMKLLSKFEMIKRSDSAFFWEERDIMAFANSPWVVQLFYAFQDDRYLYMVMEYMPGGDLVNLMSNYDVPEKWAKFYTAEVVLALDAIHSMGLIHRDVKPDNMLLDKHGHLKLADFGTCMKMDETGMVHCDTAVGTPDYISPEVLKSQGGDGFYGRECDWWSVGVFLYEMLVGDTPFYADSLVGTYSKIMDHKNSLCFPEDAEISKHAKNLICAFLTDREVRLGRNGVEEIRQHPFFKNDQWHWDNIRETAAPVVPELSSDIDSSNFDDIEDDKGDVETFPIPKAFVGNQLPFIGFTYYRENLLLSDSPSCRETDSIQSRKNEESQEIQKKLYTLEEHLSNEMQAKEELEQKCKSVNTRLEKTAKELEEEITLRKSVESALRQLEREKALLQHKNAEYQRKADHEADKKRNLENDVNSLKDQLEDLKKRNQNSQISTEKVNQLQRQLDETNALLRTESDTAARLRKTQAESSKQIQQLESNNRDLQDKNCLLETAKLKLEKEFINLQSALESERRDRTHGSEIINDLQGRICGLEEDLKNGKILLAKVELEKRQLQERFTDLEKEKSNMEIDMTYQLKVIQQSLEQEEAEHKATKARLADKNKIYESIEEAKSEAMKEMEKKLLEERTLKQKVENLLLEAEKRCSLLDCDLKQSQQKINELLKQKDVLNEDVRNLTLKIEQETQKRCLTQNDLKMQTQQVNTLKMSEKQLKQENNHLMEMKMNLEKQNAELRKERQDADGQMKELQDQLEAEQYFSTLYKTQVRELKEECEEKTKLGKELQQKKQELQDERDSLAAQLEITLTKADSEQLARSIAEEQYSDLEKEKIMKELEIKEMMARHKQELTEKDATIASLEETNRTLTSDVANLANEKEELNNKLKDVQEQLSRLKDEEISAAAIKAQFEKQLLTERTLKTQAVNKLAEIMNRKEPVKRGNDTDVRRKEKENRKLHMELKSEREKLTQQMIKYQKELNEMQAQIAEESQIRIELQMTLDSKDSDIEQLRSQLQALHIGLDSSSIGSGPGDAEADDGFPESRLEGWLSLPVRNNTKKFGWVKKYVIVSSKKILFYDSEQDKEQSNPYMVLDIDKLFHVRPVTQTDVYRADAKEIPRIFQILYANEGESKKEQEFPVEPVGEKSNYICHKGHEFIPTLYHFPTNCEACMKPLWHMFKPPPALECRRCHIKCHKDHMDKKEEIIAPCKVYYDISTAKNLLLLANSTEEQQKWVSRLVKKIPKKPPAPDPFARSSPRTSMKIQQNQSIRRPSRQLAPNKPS
# Ribosomal protein S6 kinase alpha-2 (Homo sapiens), sequence (Q15349 whole entry): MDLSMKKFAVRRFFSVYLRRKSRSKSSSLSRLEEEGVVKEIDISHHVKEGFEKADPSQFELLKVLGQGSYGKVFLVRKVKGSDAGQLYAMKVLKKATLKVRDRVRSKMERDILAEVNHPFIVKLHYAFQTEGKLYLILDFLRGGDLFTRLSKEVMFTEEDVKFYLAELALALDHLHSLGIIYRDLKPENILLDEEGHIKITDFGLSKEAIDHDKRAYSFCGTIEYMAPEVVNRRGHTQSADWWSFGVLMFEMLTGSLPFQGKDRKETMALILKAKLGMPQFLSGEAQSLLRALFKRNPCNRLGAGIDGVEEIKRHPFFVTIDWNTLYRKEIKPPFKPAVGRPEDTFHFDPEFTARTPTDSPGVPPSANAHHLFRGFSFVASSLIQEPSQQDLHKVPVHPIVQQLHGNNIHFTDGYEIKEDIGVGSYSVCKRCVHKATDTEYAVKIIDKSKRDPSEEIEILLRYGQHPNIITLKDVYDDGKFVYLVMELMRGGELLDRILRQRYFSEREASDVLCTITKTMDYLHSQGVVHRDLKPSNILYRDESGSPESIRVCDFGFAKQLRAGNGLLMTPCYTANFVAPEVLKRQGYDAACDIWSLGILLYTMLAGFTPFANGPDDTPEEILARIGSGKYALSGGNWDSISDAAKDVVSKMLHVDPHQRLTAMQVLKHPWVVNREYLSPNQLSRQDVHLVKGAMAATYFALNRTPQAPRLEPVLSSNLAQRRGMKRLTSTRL
SMILES,inhibition [1],inhibition [2],inhibition [3],inhibition [4],inhibition [5],inhibition [6],inhibition [7],inhibition [8],inhibition [9],inhibition [10],inhibition [11],inhibition [12],inhibition [13],inhibition [14],inhibition [15],inhibition [16],inhibition [17],inhibition [18],inhibition [19],inhibition [20]
C#Cc1cccc(Nc2ncnc3ccc(OCCCCNCCS(C)(=O)=O)cc23)c1,26.7%,3.35%,15%,1.04%,7.37%,2.75%,8.83%,2.48%,4.38%,1.86%,2.52%,3.83%,6.92%,3.85%,5.51%,2.14%,3.87%,3.31%,4.55%,1.75%
Fc1ccc(-c2ncn(C3CCNCC3)c2-c2ccnc(Oc3ccc(F)c(F)c3)n2)cc1,3.98%,1.09%,5.58%,2.42%,0.89%,0.9%,4.44%,1.98%,2.55%,1.38%,6.19%,1.74%,5.45%,0.34%,2.83%,-0.47%,1.32%,2.41%,2.42%,0.29%
NC(=O)Cc1ccccc1Oc1nccc(-c2c(-c3ccc(F)cc3)ncn2C2CCNCC2)n1,9.53%,3.95%,8.49%,1.82%,3.89%,0.97%,4.38%,-0.25%,-1.31%,0.15%,1.73%,-0.06%,0.19%,1.2%,0.63%,0.99%,1.35%,1.2%,3.57%,1.6%
CCC(=O)Nc1ccc(C)c(-c2ccc(C(=O)NCC3CC3)cc2)c1,0.39%,2.64%,2.11%,2.33%,2.99%,1.03%,3.23%,0.64%,1.66%,2.95%,4.2%,2.63%,3.64%,0.56%,0.53%,0.82%,0.79%,1.75%,2.09%,0.01%
COc1ccc2cc(-c3c(-c4ccncc4)nc(-c4ccc(S(C)(=O)=O)cc4C)n3C)ccc2c1,4.27%,3.99%,4.2%,5.14%,8.86%,5.61%,6.44%,5.93%,12.1%,8.02%,10.6%,10.5%,12.3%,6.01%,9.72%,4.66%,9.83%,3.42%,3.72%,1.53%
CS(=O)(=O)CCNCc1ccc(-c2ccc3ncnc(Nc4ccc(OCc5ccccc5)c(Br)c4)c3c2)o1,-2.34%,-0.06%,-0.73%,3.47%,0.89%,2.31%,1.31%,2.17%,2.64%,1.36%,2.16%,0.72%,1.26%,-0.49%,0.36%,-0.55%,-1.39%,1.5%,1.01%,-0.12%
